Experimental data from PubChem BioAssay AID624252 (National Center for Advancing Translational Sciences (NCATS), 2012).
Some of the results follow. Where a call stands in place of a potency, no number is given. Inconclusive results are not listed. The source made the active and inactive calls. Calls follow the shape of the dose curve; as a rule, active = well fitted cell-killing curve with a large enough effect; inconclusive = small, poorly fitted or top-dose-only effect; inactive = flat fitted curve, though single readings scatter.

Assay: qHTS screen for small molecules that inhibit ELG1-dependent DNA repair: Hit Confirmation with Unstimulated Viability Assay;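 also: compound exposure lasted 16 hours before reading; nearly all actives have a fitted effect of over 55% in size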
Details: cell viability counter-screen, luminescence; series mostly up to 45.9 µM
Description: Cancer cells divide rapidly compared to normal cells in the body. During cell division, cancer cells need to duplicate their genome by DNA replication. The failure of genome duplication leads to cancer cells' death. Therefore, inhibitors of DNA replication could specifically kill cancer cells. Based on this concept, many chemotherapeutic agents were developed and have been used to treat cancer patients. However, there are a limited number of agents available in the clinical setting, and some of those that do exist have low efficacy and severe side effects. Therefore, if we can find the compounds that effectively block DNA replication either by directly damaging DNA or by inhibiting other cellular mechanisms, the options for cancer treatment will be broadened. With this in mind, we developed a quantitative high-throughput ELG1-luciferase reporter gene assay. Small molecules that specifically block ELG1 function in response to DNA damage can be identified by monitoring the suppression of luciferase activity. Since ELG1 defines a pathway for repairing DNA damage, agents blocking ELG1 function can be used to sensitize cancer cells to chemotherapeutic agents whose mechanism of action involves the induction of DNA damage.
NIH Molecular Libraries Probe Production Network [MLPCN]
NIH Chemical Genomics Center [NCGC]
Assay Provider: Kyungjae Myung, NHGRI, NIH
For genotoxicity screening, 2,000 cells in 4 uL/well were dispensed into white, solid-bottom 1536-well plates using a solenoid-based dispenser. 23 nL compound or DMSO vehicle were added by a pin tool, the plates were incubated 16 hr at 37 °C and 5% CO2. 5 ul ONE-Glo (Promega) was then added to each plate and following a 30 min incubation at room temperature, luciferase activity was quantified on a ViewLux CCD-based plate reader.
Potency is read from the fitted curve at half-maximal effect.

Row | SMILES | Potency
1 | CC(=O)c1c(C)n(-c2ccc(C)cc2)c2ccc(O)cc12 | inactive
2 | CS(=O)c1ccc(/C=C2\C=Cc3ccccc32)cc1 (stereo not given) | inactive
3 | Cc1ccc(Nc2nc(N3CCOCC3)nc(N3CCOCC3)n2)cc1Cl | inactive
4 | CS(=O)(=O)c1ccc2nc(NC(=O)C3CCCCC3)sc2c1 | inactive
5 | NC(=O)c1sc2nc3c(c(-c4ccccc4)c2c1N)CCC3 | inactive
6 | COc1ccc(NC(C)=O)cc1NC(=O)CN1CCN(C2c3ccccc3-c3ccccc32)CC1 | inactive
7 | COc1ccc(-c2nn(-c3ccccc3)cc2/C=C\C(=O)N2CCOCC2)cc1[N+](=O)[O-] | inactive
8 | COc1ccc(NC(=O)C2CCC(CNc3c(N4CCCCC4)c(=O)c3=O)CC2)c(OC)c1 (stereo not given) | 25 µM (active)
9 | Cc1ccccc1NC(=O)CSc1nc2ccc(Nc3nc(N4CCOCC4)nc(N4CCOCC4)n3)cc2s1 | inactive
10 | CCc1ccc(N(CC)c2ncnc3nc[nH]c23)cc1 | inactive
11 | Nc1nnc(SCC(=O)Nc2ccc3nc(SCC(=O)Nc4ccccc4)sc3c2)s1 | inactive
12 | CC(=O)N1CCc2cc(Br)cc(S(=O)(=O)CCC(=O)Nc3c(C)n(C)n(-c4ccccc4)c3=O)c21 | inactive
13 | COc1ccc(-c2cc(C(=O)N(C)CC(=O)Nc3ccccc3Cl)c3ccccc3n2)cc1OC | inactive
14 | CN(C)c1ccnc2sc3c(=O)n(Cc4ccccc4)cnc3c12 | inactive
15 | O=C(Nn1c(SCc2ccc([N+](=O)[O-])cc2)nc2ccccc2c1=O)c1ccc(F)cc1 | inactive
16 | OCCCNc1nccc(-c2cc(Nc3cccc(Cl)c3)ncn2)n1 | 9.97 µM (active)
17 | CC12CCC(C(=O)N3CCN(c4ncccn4)CC3)(c3nc4ccccc4nc31)C2(C)C (stereo not given) | inactive
18 | Cc1nnc(N/N=C/c2ccccn2)[nH]c1=O | inactive
19 | Cc1ccc(C)c(S(=O)(=O)N2CCN(c3ncnc4sccc34)CC2)c1 | 6.28 µM (active)
20 | CN(CC1CCCO1)S(=O)(=O)c1ccc(C(=O)Nc2ccc(F)cc2)cc1 (stereo not given) | inactive
